Screens deposited in PubChem BioAssay by The Scripps Research Institute Molecular Screening Center.
This is a sample that favours compounds with a hit; in the whole collection about 4.8% have one here.
hcDAF-12 act: activators of H. contortus DAF-12 nuclear receptor; activation, % at 6.8 µM; hit rate 1.4% among 370,000; HEK293 hcDAF-12 lit1-tk-luc reporter, luminescence; 0% DMSO, 100% Δ7-dafachronic acid; AID 652067;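 active means activation above the mean of all tested compounds plus 3 SD, cut at about 5.5% in these data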;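 further: 100% = response to 3 µM Δ7-dafachronic acid high control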
ssDAF12 agonist: activators of S. stercoralis DAF-12 nuclear receptor; HEK293 ssDAF-12/GRIP1 lit1-tk-luc reporter, luminescence; % of 3 µM dafachronic acid response; activation, % at 6.8 µM; hit rate 1% among 370,000;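 active means activation above the mean over all tested compounds plus 3 SD, cut at about 0.9% in these data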;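 further: 0% = DMSO-only wells and 100% = 3 µM delta7-dafachronic acid wells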
DAX1 inh-1: blocks DAX1 repression of SF-1 activated StAR promoter; HEK293T StAR-luciferase reporter, SF-1/DAX-1 repression relief; inhibition, % at 6.8 µM; hit rate 1.1% among 370,000;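 active means inhibition above the mean over all tested compounds plus 3 SD, cut at about 3.6% in these data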;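 further: 0% = DAX-1 cells with DMSO and 100% = cells lacking DAX-1 with DMSO; higher inhibition means more luminescence from relief of DAX-1 repression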
SMARCA2 act: SMARCA2 function activation, primary screen; MG213 cells, MMTV-luciferase reporter, dexamethasone, overnight; activation, % at 9.1 µM; hit rate 1% among 370,000; in the data active means activation above about 7.8%;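 further: 0% = vehicle wells and 100% = reference activator wells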
hgDAF-12 ag: agonists of H. glycines DAF-12 nuclear receptor; HEK293 GAL4-hgDAF12 UAS-luciferase reporter, agonist luminescence; normalized to butyrate control; activation, % at 6.8 µM; hit rate 1.8% among 370,000; AID 687014;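 active means activation above a cutoff set at the mean of all screened compounds plus 3 SD, cut at about 10% in these data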;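 further: 0% = DMSO wells and 100% = sodium butyrate wells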
DAX1 inh-2: inhibitors of human orphan nuclear receptor DAX1 (NR0B1). HEK293 Gal4-DAX1 luciferase reporter, luminescence. inhibition, % at 6.75 µM. AID 504766. hit rate 0.99% among 340,000;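 active means inhibition above the mean over all tested compounds plus 3 SD, cut at about 4.2% in these data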;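 further: 0% = DAX1-transfected cells with DMSO and 100% = empty-vector control cells with DMSO; inhibition shows as a rise in luminescence from relieved DAX1 repression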
Target sequence (P51843 207-470 limits assumed): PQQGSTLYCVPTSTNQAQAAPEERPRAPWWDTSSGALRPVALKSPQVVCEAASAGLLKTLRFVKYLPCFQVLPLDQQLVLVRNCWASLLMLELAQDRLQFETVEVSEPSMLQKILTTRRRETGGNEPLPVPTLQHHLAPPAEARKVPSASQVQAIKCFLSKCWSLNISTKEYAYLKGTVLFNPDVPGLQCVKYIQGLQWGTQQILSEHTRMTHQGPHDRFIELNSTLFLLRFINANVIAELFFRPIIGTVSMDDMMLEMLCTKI
Numbers without * were called inactive; . = no result shown.

SMILES	hcDAF-12 act	ssDAF12 agonist	DAX1 inh-1	SMARCA2 act	hgDAF-12 ag	DAX1 inh-2
CC(=O)/C=C1/C(=O)Nc2ccccc21	6.0*	0	0	3	2	0
Oc1cccc(N2CCN(c3cccc(O)c3)CC2)c1	2	0.9*	1	7.8*	9	.
Cc1ccc(S(=O)(=O)C[C@@H]2OC[C@H](CO)N2S(=O)(=O)c2ccc(C)cc2)cc1	0	-1	0	5	0	.
O=C(Cc1cccc2ccccc12)Nc1ccc(Br)cc1C(=O)O	-1	-1	0	-1	1	5.6*
O=C(NCCCN1CCOCC1)c1ccc(CS(=O)(=O)c2c(Cl)cccc2Cl)o1	0	-1	0	-1	-1	4
CCCCN(C(=O)c1ccc(N(C)S(=O)(=O)c2ccc(C)cc2)cc1)c1c(N)n(CCC)c(=O)[nH]c1=O	0	-1	1	-2	0	1
O=C(C1CCC(Cn2c(=S)[nH]c3ccccc3c2=O)CC1)N1CCN(c2ccccc2)CC1 (centres undefined)	-4	-2	-2	-3	-5	-1
COc1ccccc1NC(=O)c1ccc(-n2cncn2)nc1	-1	-2	0	1	-1	-1
Clc1nccnc1N/N=C/c1ccc(Br)cc1	2	0	2	2	13*	5.1*
OCCNc1ncnc2c1nnn2Cc1ccccc1Cl	-1	-1	0	-4	-1	-1
O=C(OCC1OC(n2cc(Br)c(=O)[nH]c2=O)C(Br)C1O)c1ccccc1 (centres undefined)	-1	-1	1	-2	1	1
COc1cc(/C=C2/C(=N)N3N=C(CC(=O)N4CCOCC4)SC3=NC2=O)ccc1OC(C)c1ccccc1 (centres undefined)	-1	2.2*	1	-1	1	0
O=C(c1ccc(N2CCOCC2)cc1)c1cccs1	6	0	3.8*	4	12*	3
Cc1cc(C)c(C#N)c(SCC(=O)Nc2ccccc2C(N)=O)n1	3	0	2	7	6	0
Cc1ccc(C(=O)Nc2nnc(-c3ccc(C(C)(C)C)cc3)s2)cc1	1	-1	0	3	2	0
CNc1nc(CC(C)=O)ns1	0	-1	0	0	-1	0
O=C(CCCN1C(=O)/C(=C\c2ccccc2)SC1=S)Nc1cccc(C(=O)O)c1	0	-1	0	-1	0	-1
CCOC(=O)N/N=C\C=C\c1ccc2c(c1)OCO2	1	-1	1	0	5	5.2*
CC(C)c1cc(C(=O)N/N=C/c2ccoc2)cs1	-2	-1	0	-2	-1	0
CN(C)CCN1C(=O)C(=O)/C(=C(/O)c2ccc(F)cc2)C1c1ccccc1F (centres undefined)	0	-2	0	0	1	1
Cc1ccc(-c2nc(N=Nc3ccc(O)cc3)n[nH]2)cc1	0	-2	3	3	11*	-1
O=C(NC1=NCCS1)c1ccc(Cl)cc1	5.7*	0	2	1	9	1
CCOC(=O)NC1(NCC(C)C)Oc2ccccc2O1	0	-1	0	-1	-1	4.4*
CCn1c(SCC(=O)N2CC(C)OC(C)C2)nc2c([nH]c3ccccc32)c1=O (centres undefined)	6.5*	0	0	-1	1	1
O=C(O)CC1C(=O)NCCN1Cc1cccs1 (centres undefined)	-1	-2	0	0	-1	2
SMILES	hcDAF-12 act	ssDAF12 agonist	DAX1 inh-1	SMARCA2 act	hgDAF-12 ag	DAX1 inh-2
COC(=O)c1[nH]c2ccc(F)cc2c1NS(=O)(=O)c1ccc(F)c(C)c1	4	0	0	-2	-1	-2
Cc1ccc(/C=N/NC(=O)c2ccncc2)o1	0	-2	-1	1	-1	2
CC(C)(C)OC(=O)C(C(=O)OC(C)(C)C)c1ccc(Cl)nn1	2	-1	0	-2	-3	1
O=C(CNc1ccccc1)N/N=C/c1ccc2c(c1)OCO2	0	-1	0	1	0	-1
NC(=O)c1cccc(C(N)=O)n1	-1	-2	0	-1	2	6.1*
CC(C(=O)NC1CCCc2ccccc21)N1CCN(c2ccc(F)cc2)CC1 (centres undefined)	3	0	-1	-2	-1	-2
CC1CCN(C(=O)CSc2nnc(Cc3cc(=O)[nH]c(=O)[nH]3)n2-c2ccc(Cl)cc2)CC1	0	-1	0	0	1	5.3*
Cc1ccc(-n2nc(C)c(=O)c(-c3ccccc3)c2NC(=O)c2cccs2)cc1	-2	-1	0	0	0	5.5*
CN(c1ccccc1)S(=O)(=O)c1cccc(Cl)c1Cl	-1	-1	0	-4	1	-2
CN1CCN(c2nc(-c3ccccc3O)nc3ccccc23)CC1	6.5*	0	0	3	4	1
CCc1ccc(NC(=O)c2cnc3scc(C)n3c2=O)cc1	5.8*	1.2*	3	2	10	1
C=CCn1c(SCC(=O)NCc2ccco2)nc2ccccc2c1=O	0	-1	1	-2	1	.
N/C(=N\OC(=O)CCCOc1ccc(Cl)cc1Cl)c1ccccn1	0	-2	1	-3	0	0
O=C1Nc2ccccc2N(O)N1c1ccc(S(=O)(=O)Nc2ccccn2)cc1	3	0.9*	1	0	3	1
O=c1c2cc(N3CCOCC3)ccc2[nH]c(=S)n1CC1CCCO1 (centres undefined)	0	0.9*	0	1	3	0
Cc1ccc2nc(-c3cccc(Br)c3)c(Cc3cccc(F)c3)n2c1	2	0	4.3*	4	11*	.
O=C(NC1=NC2CCCCC2N1)c1ccccc1 (centres undefined)	2	0	3.8*	6	8	1
CCOc1cc(N2CCOCC2)c(OCC)cc1NC(=O)COC(=O)CCOc1ccc(C(C)(C)C)cc1	0	-1	-1	-3	0	0
O=C(c1ccc(CS(=O)(=O)c2ccccc2)o1)N1CCOCC1	-1	0	1	-2	4	5.6*
COc1cccc(-c2cc(C(=O)Nc3cccc(O)c3)no2)c1	5	0	4	4	11*	-2
Cc1c(Cl)cccc1NC(=O)COC(=O)CN1C(=O)NC(C)(C)C1=O	-1	-1	1	-4	5	0
C=CCOc1cccc(C(=O)/C=C2/C(=O)Nc3ccccc32)c1	-1	-1	-2	6	0	-2
Cc1cc(O)c(C(=O)c2ccccc2C(=O)O)cc1C	6.4*	-1	0	1	0	1
CC(NC(=O)Cc1ccccc1)c1ccc(F)cc1 (centres undefined)	-1	-1	0	1	5	0
